The values that follow come from PubChem BioAssay.

The source made the active and inactive calls.

Assay [1] relates to Human papillomavirus type 1a protein E7 (residues 44-93). In words: small molecules binding HPV E7 44-93 – biochemical, small-molecule microarray, residues 44-93, 635 nm fluorescence, primary screen (AID 1108).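 Also: E7 fragment applied at 1 µg/mL in TBST for 1 h at 4 C; score combines spot fluorescence with its signal to noise ratio.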 Conditions: fluorescence 635 nm, higher = more signal.
Assay [2] can be described thus: hepatitis C replication reporter changes, two-sided – Huh7 cells, luciferase reporter, HCV replication inhibitor project, primary screen (AID 1109).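 Also: huh7 hepatoma cells harbouring a luciferase neomycin HCV replicon reporter; luciferase luminescence as measure of HCV replicon replication; test concentration not given here.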 Conditions: Huh7 HCV replicon luciferase reporter, 48 h; higher = more signal. Background: A reporter such as luciferase makes a cellular process visible.
For assay [3], the target named is Left-right determination factor 2 (Homo sapiens) (UniProt O00292). In words: small molecules binding LEFTY2 protein – biochemical, small-molecule microarray, 635 nm fluorescence scan, primary screen (AID 1110). The note with it: higher = more signal.
For assay [4], the target named is Calmodulin-1 (Homo sapiens) (UniProt P0DP23). In words: small molecules binding calmodulin-1 with EGTA – biochemical, small-molecule microarray, Cy5-labelled CALM1, profiling panel (AID 1111).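 Also: labelled calmodulin applied in Tris saline Tween buffer holding calcium plus EGTA and DTT.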 Conditions: Cy5-CALM1 binding fluorescence, higher = more signal.
For assay [5] the target is unchanged. In words: small molecules binding Ca-loaded calmodulin-1 – biochemical, small-molecule microarray, Cy5-labelled CALM1, plus calcium, artefact control for SMM control-protein annotation, profiling panel (AID 1112).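 Also: score merges spot fluorescence with signal to noise from triplicate slides.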 The note with it: Cy5-CALM1 binding fluorescence, higher = more signal.
The nature of assay [6]: probe aWnt5a binding to arrayed compounds – biochemical, biotinylated probe, 635/667 nm fluorescence, primary screen (AID 1113).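 Also: score merges 667 nm fluorescence intensity with signal-to-noise per printed feature.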 The note with it: small-molecule microarray, higher = more signal.
Assay [7] is described as follows: probe aShh binding to arrayed compounds – biochemical, biotinylated probe, 635/667 nm fluorescence, primary screen (AID 1114).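 Also: probe is biotin-labelled aShh protein from a stem cell growth factor screen; measures binding of labelled protein to compounds printed on the slide; score merges feature fluorescence at 667 nm with signal-to-noise.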 The note with it: small-molecule microarray, higher = more signal.
Assay [8] in a line: probe aNog binding to arrayed compounds – biochemical, biotinylated probe, 635/667 nm fluorescence, primary screen (AID 1115).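 Also: probe is biotinylated aNog protein used at 0.15 µg/mL for 1 h at 4 C; z-score combines 667 nm fluorescence of each spot with its signal to noise.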 The note with it: small-molecule microarray, higher = more signal.
Assay [9] concerns the target Torsin-1A-interacting protein 1 (Homo sapiens) (UniProt Q5JTV8). In words: compound microarray binding of lysate hLAP1 – cell lysate, small-molecule microarray, COS7 lysate, 635/667 nm fluorescence, primary screen (AID 1116). The note with it: 635 nm fluorescence, higher = more signal.
The target in assay [10] is Alpha-bungarotoxin (Bungarus multicinctus) (UniProt P60615). In words: compounds binding labelled alpha-BTX control protein – biochemical, small-molecule microarray, Alexa647 label, 635/667 nm fluorescence, artefact control for SMM control protein annotation, profiling panel (AID 1117). Conditions: alpha-BTX-A647 binding fluorescence, higher = more signal.
The target in another assay is Albumin (Bos taurus) (UniProt P02769). In words: compounds binding labelled BSA control protein – biochemical, small-molecule microarray, Alexa647 label, 635/667 nm fluorescence, artefact control for SMM control protein annotation, profiling panel (AID 1118).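 Also: score merges 667 nm emission intensity and signal-to-noise per printed compound spot.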 Conditions: BSA-A647 binding, fluorescence 635 nm, higher = more signal.
Assay [11] can be described thus: probe aXIP binding to arrayed compounds – biochemical, NeuroSMM set, 635/667 nm fluorescence, primary screen (AID 1119).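 Also: probe is the protein aXip251-270 applied at 1 µg/mL to compound-printed slides; binding of probe to printed compounds measured as 667 nm fluorescence plus signal to noise.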 Conditions: small-molecule microarray, higher = more signal, called active from +8 up or from −8 down.
Assay [12] is described as follows: probe aNOTCH3 binding on compound microarray – biochemical, small-molecule microarray, 635/667 nm fluorescence, primary screen (AID 1120).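 Also: probe is a biotin-tagged antibody raised against NOTCH3 rather than NOTCH3 protein; score merges spot fluorescence near 667 nm with spot signal to noise.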 Conditions: higher = more signal.
A short description of assay [13]: probe aNOTCH2 binding on compound microarray – biochemical, small-molecule microarray, 635/667 nm fluorescence, primary screen (AID 1121).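 Also: score merges feature fluorescence read at 667 nm with its signal to noise.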 Conditions: higher = more signal.
The target of assay [14] is Carbonic anhydrase 2 (Homo sapiens) (UniProt P00918). In words: compounds binding carbonic anhydrase 2 – biochemical, small-molecule microarray, Alexa647-labelled CAII, profiling panel (AID 1122). The note with it: CAII-A647 binding fluorescence, higher = more signal.
A short description of assay [15]: COS7 lysate on small-molecule microarray, probe aHis, 635 nm (AID 1123).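 Also: z-score combines 667nm fluorescence intensity with signal-to-noise per printed compound spot.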 Conditions: COS7 cell lysate, fluorescence, higher = more signal.
The nature of assay [16]: probe aLAP1 signal on lysate-treated microarray – cell lysate, small-molecule microarray, COS7 lysate, primary screen (AID 1124).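 Also: lysate comes from COS7 cells expressing LAP1 and is applied at 0.3 µg/mL; score merges spot fluorescence near 667 nm with signal-to-noise over triplicate slides.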 Conditions: probe aLAP1, fluorescence, higher = more signal.
The next assay relates to Sam68 (KHDRBS1). In words: compounds binding KHDRBS1 protein – biochemical, small-molecule microarray, 635 nm fluorescence, primary screen (AID 1125).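 Also: score merges 667 nm channel intensity with signal to noise over triplicate slides.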 The note with it: higher = more signal.
Assay [17] concerns Chordin-like protein 2 (CHRDL2). In words: compounds binding chordin-like 2 – biochemical, small-molecule microarray, 635 nm fluorescence, primary screen (AID 1126).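 Also: printed compound slides probed with Chrdl2 protein at 4 µg/mL for 1 h at 4 C; score merges 667 nm emission intensity with signal to noise over three replicate slides.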 Conditions: fluorescence 635 nm, higher = more signal.
Assay [18] concerns the target Concanavalin-A (Canavalia ensiformis) (UniProt P02866). In words: compounds binding concanavalin A lectin – biochemical, small-molecule microarray, Alexa647 label, 635 nm, artefact control for SMM control protein annotation, primary screen (AID 1127).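 Also: z combines 667 nm emission intensity with signal-to-noise across three replicate slides.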 Conditions: ConA-A647 binding fluorescence, higher = more signal.

Sequence of Concanavalin-A (Canavalia ensiformis) (P02866 whole entry, looked up): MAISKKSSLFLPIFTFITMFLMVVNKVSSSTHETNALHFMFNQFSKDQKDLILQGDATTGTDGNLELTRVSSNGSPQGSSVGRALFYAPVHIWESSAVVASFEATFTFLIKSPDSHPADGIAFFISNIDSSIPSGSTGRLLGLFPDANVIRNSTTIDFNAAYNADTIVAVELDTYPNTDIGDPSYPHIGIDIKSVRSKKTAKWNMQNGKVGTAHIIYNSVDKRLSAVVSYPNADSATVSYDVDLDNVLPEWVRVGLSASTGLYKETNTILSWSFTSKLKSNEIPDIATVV
Sequence of Left-right determination factor 2 (Homo sapiens) (O00292 whole entry, looked up): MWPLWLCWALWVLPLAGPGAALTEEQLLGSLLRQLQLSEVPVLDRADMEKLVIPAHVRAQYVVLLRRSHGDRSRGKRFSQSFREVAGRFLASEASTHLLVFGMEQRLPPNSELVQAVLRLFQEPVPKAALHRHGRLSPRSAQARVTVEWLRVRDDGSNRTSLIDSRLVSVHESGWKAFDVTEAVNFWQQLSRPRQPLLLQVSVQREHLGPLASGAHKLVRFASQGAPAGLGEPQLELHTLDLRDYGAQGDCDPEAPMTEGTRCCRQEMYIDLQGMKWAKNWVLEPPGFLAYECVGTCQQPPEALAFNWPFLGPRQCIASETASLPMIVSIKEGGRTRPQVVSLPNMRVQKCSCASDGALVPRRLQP
Sequence of Torsin-1A-interacting protein 1 (Homo sapiens) (Q5JTV8 whole entry, looked up): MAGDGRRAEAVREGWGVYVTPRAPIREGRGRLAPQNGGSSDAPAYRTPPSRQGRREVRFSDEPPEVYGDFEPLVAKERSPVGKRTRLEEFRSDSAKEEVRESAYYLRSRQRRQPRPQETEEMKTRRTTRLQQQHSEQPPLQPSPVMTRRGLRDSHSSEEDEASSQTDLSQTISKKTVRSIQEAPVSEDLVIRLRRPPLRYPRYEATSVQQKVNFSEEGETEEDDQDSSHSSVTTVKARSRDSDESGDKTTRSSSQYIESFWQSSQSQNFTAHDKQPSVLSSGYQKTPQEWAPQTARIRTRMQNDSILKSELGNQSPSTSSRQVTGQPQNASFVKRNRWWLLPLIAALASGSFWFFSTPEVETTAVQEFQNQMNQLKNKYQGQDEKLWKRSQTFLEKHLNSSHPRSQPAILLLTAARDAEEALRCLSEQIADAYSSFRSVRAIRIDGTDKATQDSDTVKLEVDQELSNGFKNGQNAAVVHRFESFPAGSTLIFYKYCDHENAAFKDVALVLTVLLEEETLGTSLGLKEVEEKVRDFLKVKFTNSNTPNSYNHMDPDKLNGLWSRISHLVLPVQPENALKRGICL
Sequence of Albumin (Bos taurus) (P02769 whole entry, looked up): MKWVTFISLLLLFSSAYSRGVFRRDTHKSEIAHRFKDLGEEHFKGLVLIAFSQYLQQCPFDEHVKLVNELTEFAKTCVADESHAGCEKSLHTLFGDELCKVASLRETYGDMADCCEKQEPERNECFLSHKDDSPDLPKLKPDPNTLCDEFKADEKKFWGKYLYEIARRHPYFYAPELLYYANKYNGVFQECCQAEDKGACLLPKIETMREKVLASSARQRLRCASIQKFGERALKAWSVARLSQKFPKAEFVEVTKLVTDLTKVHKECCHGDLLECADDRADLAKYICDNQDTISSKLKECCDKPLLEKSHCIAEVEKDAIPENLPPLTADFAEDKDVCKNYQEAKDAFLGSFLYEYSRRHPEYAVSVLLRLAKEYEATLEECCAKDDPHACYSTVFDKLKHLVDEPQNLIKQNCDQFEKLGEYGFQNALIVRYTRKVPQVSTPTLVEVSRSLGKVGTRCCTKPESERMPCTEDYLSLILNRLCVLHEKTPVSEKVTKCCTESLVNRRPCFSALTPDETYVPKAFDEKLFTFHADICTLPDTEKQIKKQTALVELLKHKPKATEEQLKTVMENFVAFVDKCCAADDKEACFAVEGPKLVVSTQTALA
Sequence of Alpha-bungarotoxin (Bungarus multicinctus) (P60615 whole entry, looked up): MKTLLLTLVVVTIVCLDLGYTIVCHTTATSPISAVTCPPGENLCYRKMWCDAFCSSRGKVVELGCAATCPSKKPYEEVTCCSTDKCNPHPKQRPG

Turning to `C=C(C)C(=O)OC[C@H]1CN2[C@@H](CC[C@@H](C)[C@@H]2c2ccc(Br)cc2)C(=O)O1`, the composite z-score is 0.33 in assay [1]; 0.373 in assay [3]; -0.562 in assay [4]; -0.395 in assay [5]; -0.178 in assay [6]; -0.0553 in assay [7]. Moreover, the composite z-score in assay [8] was -0.353; in assay [9], -0.273; in assay [10] it was 0.534; in the assay with Albumin (Bos taurus), -0.625; in [12] it was -0.0362; in [13] it was -0.104. In addition, the composite z-score was 0.079 in assay [14]; 0.379 in assay [15]; 0.318 in [16]; 0.428 in the assay on Sam68 (KHDRBS1); 0.698 in [17]; -0.426 in assay [18]. Also, the z-score in assay [2] came to 1.25. Also, in assay [11], the composite Z-score was 0.27 (inactive).

Turning to `CCOC(=O)[C@H](CC(C)C)NC(=O)CCC1CC(OC(=O)NCc2ccc3c(c2)OCO3)CC2(CCCC(COC(=O)NCCOc3ccccc3)O2)O1` (stereo not given in full), the composite z-score in assay [1] was 1.35; in assay [3], 0.715; in assay [4] it was -0.0232; in assay [5] it was -0.466; in assay [6] it was 0.0232; in assay [7], -0.0289. For the same compound, the composite z-score is -0.404 in assay [8]; 0.303 in [9]; 0.905 in assay [10]; 0.232 in the assay with Albumin (Bos taurus); 0.0469 in assay [12]; -0.178 in assay [13]. Further, the composite z-score was 0.166 in assay [14]; 1.22 in assay [15]; -0.248 in assay [16]; 1.33 in the assay with Sam68 (KHDRBS1); 0.99 in assay [17]; 1.14 in [18]. The same compound gave a z-score in assay [2] of -1.07. Also, the composite Z-score in assay [11] was -0.198 (inactive).

For the compound `CC(C)=NOC[C@@H](O)[C@H]1O[C@@H]2OC(C)(C)O[C@@H]2[C@H]1O`, the composite z-score was 0.855 in [1]; 0.989 in assay [3]; 0.0985 in assay [4]; -0.29 in assay [5]; 0.163 in [6]; 0.0952 in assay [7]. For the same compound, the composite z-score in [8] was -0.191; in assay [9], 0.243; in assay [10] it was 0.154; in the assay with Albumin (Bos taurus) it was 0.255; in [12] it was -0.349; in [13] it was -0.273. Further, the composite z-score is -0.0402 in assay [14]; 1.85 in assay [15]; 0.116 in [16]; 0.968 in the assay with Sam68 (KHDRBS1); 0.537 in [17]; 0.929 in assay [18]. This compound showed a z-score in assay [2] of 0.674. Also, the composite Z-score in [11] was 0.559 (inactive).

For `C=CCOCC1CN2[C@@H](CC[C@@H](C)[C@@H]2c2ccc(Br)cc2)C(=O)O1` (stereo not given in full), the composite z-score in [1] is 0.157; in assay [3], 0.0328; in assay [4], -0.457; in assay [5], -0.78; in assay [6], -0.219; in [7], -0.154. Besides, the composite z-score in assay [8] was -0.196; in [9], 0.0323; in [10], 0.101; in the assay with Albumin (Bos taurus) it was -0.509; in [12], -0.0932; in [13], -0.189. Further, the composite z-score is -0.401 in [14]; -0.329 in assay [15]; 0.975 in [16]; -0.85 in the assay with Sam68 (KHDRBS1); 0.562 in [17]; -0.172 in assay [18]. The compound further came in with a z-score in assay [2] of -0.121. Moreover, the composite Z-score in [11] was 0.419 (inactive).

Regarding `C[C@@H]1CC[C@H]2C(=O)N3[C@@H](CC[C@@H](C)[C@@H]3c3ccc(Br)cc3)C(=O)N2[C@H]1c1ccc(Br)cc1`, the composite z-score was -0.0146 in assay [1]; 0.31 in assay [3]; -0.209 in [4]; -0.188 in assay [5]; -0.105 in [6]; -0.138 in assay [7]. The composite z-score in assay [8] is -0.113; in assay [9], 0.08; in assay [10], 0.371; with Albumin (Bos taurus), 0.213; in assay [12], 0.0462; in assay [13], 0.224. Moreover, the composite z-score in assay [14] is -0.161; in [15] it was 0.246; in assay [16], -0.0873; in the assay with Sam68 (KHDRBS1), 0.31; in assay [17] it was 0.391; in assay [18], 0.344. The compound also displayed a z-score in assay [2] of -1.82. The composite Z-score in assay [11] is -0.119 (inactive).

Turning to `CCOC(=O)[C@H](Cc1ccccc1)NC(=O)CCC1CC(OC(=O)NCCc2ccc(F)cc2)CC2(CCCC(COC(=O)NCCOc3ccccc3)O2)O1` (stereo not given in full), the composite z-score in [1] was 1.4; in assay [3], 0.701; in [4] it was 0.483; in assay [5], -0.296; in assay [6] it was -0.0721; in assay [7], -0.0709. Further, the composite z-score in [8] was -0.28; in [9], 0.306; in [10] it was 0.472; with Albumin (Bos taurus) it was 0.595; in assay [12], 0.0833; in assay [13] it was -0.0189. Further, the composite z-score in assay [14] is 0.0403; in [15] it was 0.585; in assay [16] it was 0.283; with Sam68 (KHDRBS1), 1.29; in [17], 0.508; in [18], 0.909. This compound also returned a z-score in assay [2] of -1.05. In addition, the composite Z-score in [11] was -0.275 (inactive).
